Entries with a potency or affinity are not part of this list.

The subject of one experiment is Staphylococcus aureus. Conditions: Concentration 32 ug.mL-1;; ASSAY_TEST Inhibition of Bacterial Growth; detection method Absorption (OD600); MEDIA CAMHB; plate type 384well; NBS; CORNING #3640; time 18 hr.
In the next experiment the test system is Escherichia coli. As to conditions: Concentration 32 ug.mL-1;; ASSAY_TEST Inhibition of Bacterial Growth; detection method Absorption (OD600); MEDIA CAMHB; plate type 384well; NBS; CORNING #3640; time 18 hr.

With `Cc1nnc2ccc(S(=O)(=O)N(Cc3cccc(F)c3)c3ccc(Cl)cc3)cn12`, the Inhibition (usually the drop in the measured response relative to a control, in per cent) with Staphylococcus aureus was 9.42%; in the experiment on Escherichia coli, -6.55%.

As for `O=C(CSc1nnc2n(CC3CCCO3)c(=O)c3sccc3n12)Nc1ccc(F)cc1Cl` (stereo not given), the results for the Inhibition in the experiment with Staphylococcus aureus and in the experiment with Escherichia coli were -6.42% and -12.15%, respectively.

With `COc1ccc(NC(=O)Cn2nc3ccc(Sc4ccccc4)nn3c2=O)cc1`, the values for the Inhibition in the experiment with Staphylococcus aureus and with Escherichia coli were 7.63% and -10.85%, respectively.

For `Cc1ccc(NC(=O)Cn2nc3ccc(SCc4ccc(Cl)cc4)nn3c2=O)c(C)c1`, the Inhibition with Staphylococcus aureus is -11.8%; with Escherichia coli, -8.79%.

As for `O=C(Cn1nc2ccc(-c3ccccc3)nn2c1=O)Nc1ccc(F)c(Cl)c1`, the Inhibition with Staphylococcus aureus is 7.52%; with Escherichia coli it was -1.06%.

Turning to `COc1ccc(NC(=O)Cn2nc3c(Oc4ccc(C)cc4)nccn3c2=O)cc1Cl`, the values for the Inhibition with Staphylococcus aureus and in the experiment with Escherichia coli were -1.59% and -3.22%, respectively.

For `CCc1ccc(N(Cc2ccccc2C)S(=O)(=O)c2cccn3c(CC)nnc23)cc1`, the Inhibition is reported as 11.1% in the experiment on Staphylococcus aureus and -3.02% with Escherichia coli.

Regarding `COc1ccc(CNC(=O)Cn2nc3c(SC4CCCCC4)nccn3c2=O)cc1`, the results for the Inhibition in the experiment on Staphylococcus aureus and in the experiment with Escherichia coli were 8.37% and -2.77%, respectively.

For the compound `O=c1c2nnc(SCc3ccccc3Cl)n2ccn1-c1ccc(F)cc1`, the results for the Inhibition with Staphylococcus aureus and with Escherichia coli were 8.27% and -4.39%, respectively.

As for `Cc1ccc(Sc2nccn3c(=O)n(CC(=O)Nc4ccccc4Br)nc23)c(C)c1`, the Inhibition was -0.81% with Staphylococcus aureus and -13.84% in the experiment with Escherichia coli.

Consider `CCOc1ccc(C(=O)CSc2nnc3c(=O)n(-c4ccc(F)cc4)ccn23)cc1`, for which the Inhibition in the experiment on Staphylococcus aureus is listed as 23.03%; with Escherichia coli it was 1.42%.

`COc1ccc(NC(=O)Cn2nc3c(N4CCOCC4)nccn3c2=O)c(OC)c1`: the Inhibition in the experiment with Staphylococcus aureus was 14.25%; in the experiment on Escherichia coli, -1.5%.

As to `COc1ccccc1NC(=O)Cn1nc2c3c4c(sc3ncn2c1=O)CCCC4`, the Inhibition in the experiment with Staphylococcus aureus is 0.74%; in the experiment with Escherichia coli, -4.22%.

Take `COC(=O)c1ccc(NC(=O)Cn2nc3ccc(Sc4ccc(C)cc4)nn3c2=O)cc1`: the Inhibition with Staphylococcus aureus is listed as 10.91%; with Escherichia coli, -1.06%.

Take `CC(=O)c1ccc(NC(=O)Cn2nc3ccc(-c4ccccc4)nn3c2=O)cc1`: the values for the Inhibition in the experiment with Staphylococcus aureus and with Escherichia coli were 7.56% and -5.17%, respectively.

As for `O=C(Cn1nc2c(SCc3ccccc3)nccn2c1=O)NCc1ccc(Cl)cc1`, the Inhibition in the experiment with Staphylococcus aureus was -0.34%; with Escherichia coli, -19.62%.

As for `O=C(Cn1nc2nc(Nc3ccc(F)cc3)ccn2c1=O)N1CCCc2ccccc21`, the Inhibition in the experiment with Staphylococcus aureus was 5.55%; in the experiment with Escherichia coli it was -6.76%.

For the compound `COc1ccc(NC(=O)CSc2nnc3c(=O)n(-c4cccc(OC)c4)ccn23)cc1`, the Inhibition in the experiment on Staphylococcus aureus is recorded as 14.04%; with Escherichia coli it was -12.03%.

As for `Cc1ccc(Cl)cc1NC(=O)CSc1nc2ccccc2n2c(C(C)C)nnc12`, the figures for the Inhibition in the experiment with Staphylococcus aureus and in the experiment with Escherichia coli were 0.87% and -1.5%, respectively.

Consider `COc1cccc(-n2ccn3c(SCC(=O)c4ccc(OC)c(OC)c4)nnc3c2=O)c1`, for which the Inhibition in the experiment with Staphylococcus aureus is given as 10.14%; with Escherichia coli, 2.93%.

As to `Cc1ccc(-n2ccn3c(SCC(=O)N4CCN(c5ccc(F)cc5)CC4)nnc3c2=O)cc1C`, the Inhibition with Staphylococcus aureus was 15.71%; with Escherichia coli, -2.64%.

For the compound `Cc1nnc2ccc(S(=O)(=O)N(Cc3ccc(F)cc3)c3ccc4c(c3)OCO4)cn12`, the values for the Inhibition with Staphylococcus aureus and in the experiment on Escherichia coli were 6.11% and -4.59%, respectively.

`COc1ccc(C)cc1NC(=O)Cn1nc2ccc(SC(C)(C)C)nn2c1=O`: the Inhibition in the experiment on Staphylococcus aureus was 2.65%; with Escherichia coli, -6.39%.

As to `CC(C)c1nnc2c(SCC(=O)Nc3ccc(Cl)cc3C(F)(F)F)nc3ccccc3n12`, the Inhibition in the experiment on Staphylococcus aureus was 2.01%; in the experiment on Escherichia coli, -15.72%.

As to `O=C(CSc1nnc2c(=O)n(Cc3ccc(F)cc3)ccn12)NCC1CCCO1` (stereo not given), the Inhibition in the experiment on Staphylococcus aureus is recorded as 8.21%; with Escherichia coli, -3.13%.

In the case of `COc1cccc(-n2ccn3c(SCC(=O)Nc4cccc(F)c4)nnc3c2=O)c1`, the Inhibition with Staphylococcus aureus is given as -6.79%; in the experiment with Escherichia coli, -18.41%.

In the case of `CCOc1ccc(NC(=O)Cn2nc3c(Sc4ccc(C)cc4C)nccn3c2=O)cc1`, the Inhibition in the experiment with Staphylococcus aureus is 0.32%; in the experiment on Escherichia coli, -7.3%.

In the case of `CCOc1ccc(NC(=O)Cn2nc3ccc(Sc4cccc(F)c4)nn3c2=O)cc1`, the values for the Inhibition in the experiment with Staphylococcus aureus and with Escherichia coli were 2.36% and -8.51%, respectively.

As to `O=c1c2sccc2n2c(=O)n(Cc3ccccc3F)nc2n1CCc1ccccc1`, the Inhibition in the experiment with Staphylococcus aureus came to 9.4%; in the experiment on Escherichia coli it was 0.41%.

Take `CCc1nnc2c(SCC(=O)Nc3ccc4c(c3)OCCO4)nc3ccccc3n12`: the values for the Inhibition in the experiment on Staphylococcus aureus and with Escherichia coli were -7.96% and 3.84%, respectively.

With `CC(C)NC(=O)CCn1c(=O)c2cc(Cl)ccc2n2c(=O)n(CC#N)nc12`, the results for the Inhibition in the experiment with Staphylococcus aureus and in the experiment with Escherichia coli were 0.39% and -9.95%, respectively.

Regarding `COc1ccc(CNC(=O)CCc2nnc3c(N4CCCCC4)nc4ccccc4n23)cc1OC`, the values for the Inhibition in the experiment with Staphylococcus aureus and in the experiment with Escherichia coli were 16.6% and 2.89%, respectively.

On to `COC(=O)c1ccc(NC(=O)CSc2nnc3c4cc(-c5ccc(OC)cc5)nn4ccn23)cc1`, for which the Inhibition in the experiment on Staphylococcus aureus was determined as 8.99%; in the experiment with Escherichia coli it was 0.03%.

Turning to `CCCCc1ccc(NC(=O)Cn2nc3c(N4CC(C)CC(C)C4)nccn3c2=O)cc1` (stereo not given), the Inhibition in the experiment on Staphylococcus aureus is reported as -4.53%; in the experiment with Escherichia coli it was -8.88%.

As to `Cc1ccc(NC(=O)Cn2c(=O)c3nnc(C)n3c3ccccc32)cc1F`, the Inhibition with Staphylococcus aureus was 11.98%; in the experiment on Escherichia coli it was -4.13%.

These data come from ChEMBL document CHEMBL4513146, “CO-ADD screening of Karazin Kharkiv National University (Ukraine) compounds”.
